From PubChem BioAssay (EPA / NIEHS) come the findings set out here.

Some structures have more than one record in an assay (separate samples or runs), and their calls can disagree. Calls of active or inactive are those of the source. Rule for the calls: active = hit-call score of the fitted dose curve at least 0.9, where 1 is the maximum; inactive = score below 0.9.

Read-out in experiment [1]: Interleukin-8 (IL8), CXCL8 (gene 3576)
The experiment in a line: BSK_3C_IL8: BioMAP Diversity Plus: 3C Assay for Interleukin-8 (IL8) Biomarker Activity (AID 2283020). Conditions: primary human endothelial cells (HUVEC); actives raise or lower the signal. In short, it runs like this:
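Primary human umbilical vein endothelial cells (3C system) were exposed to test chemical for 24 h, then IL-8 was quantified by ELISA. Responses were fitted bidirectionally against DMSO vehicle as baseline.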

Read-out in experiment [2]: Thrombomodulin, THBD (gene 7056)
The experiment in a line: BSK_3C_Thrombomodulin: BioMAP Diversity Plus: 3C Assay for Thrombomodulin Biomarker Activity (AID 2283029). Conditions: primary human endothelial cells (HUVEC); actives raise or lower the signal. In short, it runs like this:
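Primary human umbilical vein endothelial cells (3C system) were exposed to chemical for 24 h, then thrombomodulin levels were measured by ELISA. Activity was fitted bidirectionally against the DMSO negative control as baseline.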

Read-out in experiment [3]: Urokinase-type plasminogen activator receptor (uPAR), PLAUR (gene 5329)
In words: BSK_4H_uPAR: BioMAP Diversity Plus: 4H Assay for Urokinase-type plasminogen activator receptor (uPAR) Biomarker Activity (AID 2283030). As to conditions: primary human endothelial cells (HUVEC); actives raise or lower the signal. In short, it runs like this: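 HUVEC, 24 h post-dose; uPAR by ELISA; bidirectional fit vs DMSO baseline.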

Read-out in experiment [4]: Vascular endothelial growth factor receptor 2 (Homo sapiens) (UniProt P35968)
The experiment in a line: BSK_4H_VEGFRII: BioMAP Diversity Plus: 4H Assay for Vascular endothelial growth factor receptor 2 (VEGFR2) Biomarker Activity (AID 2283031).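 For AC50: cell-surface VEGFR2 protein level quantified by ELISA.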 As to conditions: primary human endothelial cells (HUVEC); actives raise or lower the signal. A digest of the protocol: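 HUVEC (human primary), 4H system; 24 h post-dose; VEGFRII by ELISA; bidirectional curve fit vs DMSO baseline; gain or loss of signal scored.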

Read-out in experiment [5]: Monokine induced gamma interferon (MIG), CXCL9 (gene 4283)
The experiment in a line: BSK_CASM3C_MIG: BioMAP Diversity Plus: CASM3C Assay for Monokine induced gamma interferon (MIG) Biomarker Activity (AID 2283048).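 Note: MIG protein level measured by ELISA.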 Conditions: primary human coronary artery smooth muscle cells; actives raise or lower the signal.

Read-out in experiment [6]: serum amyloid A (SAA), SAA1 (gene 6288)
In words: BSK_CASM3C_SAA: BioMAP Diversity Plus: CASM3C Assay for serum amyloid A (SAA) Biomarker Activity (AID 2283049).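 Note: SAA protein level quantified by ELISA.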 As to conditions: primary human coronary artery smooth muscle cells; actives raise or lower the signal.

Read-out in experiment [7]: Thrombomodulin, THBD (gene 7056)
In words: BSK_CASM3C_Thrombomodulin: BioMAP Diversity Plus: CASM3C Assay for Thrombomodulin Biomarker Activity (AID 2283051).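 Note: thrombomodulin protein level measured by ELISA 24 h after dosing.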 As to conditions: primary human coronary artery smooth muscle cells; actives raise or lower the signal.

Read-out in experiment [8]: Vascular cell adhesion molecule 1 (VCAM1), VCAM1 (gene 7412)
In words: BSK_CASM3C_VCAM1: BioMAP Diversity Plus: CASM3C Assay for Vascular cell adhesion molecule 1 (VCAM1) Biomarker Activity (AID 2283055).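 Note: VCAM-1 protein level quantified by ELISA on the cells.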 Conditions: primary human coronary artery smooth muscle cells; actives raise or lower the signal.

Read-out in experiment [9]: Interleukin-8 (IL8), CXCL8 (gene 3576)
The experiment in a line: BSK_LPS_IL8: BioMAP Diversity Plus: LPS Assay for Interleukin-8 (IL8) Biomarker Activity (AID 2283078). Conditions: primary human HUVEC with PBMC; actives raise or lower the signal. A digest of the protocol:
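HUVEC + PBMC co-culture, LPS-activated; test chemicals dosed, IL-8 read by ELISA at 24 h. Bidirectional curve fit vs DMSO baseline (gain or loss of signal).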

Read-out in another experiment: CD40, CD40 (gene 958)
In words: BSK_SAg_CD40: BioMAP Diversity Plus: SAg Assay for CD40 Biomarker Activity (AID 2283088). As to conditions: primary human HUVEC with PBMC; actives raise or lower the signal. A digest of the protocol: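 HUVEC/PBMC co-culture, 24 h post-dose; CD40 by ELISA, fluorescence intensity; bidirectional fit vs DMSO negative control.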

Read-out in experiment [10]: Collagen I, COL1A1 (gene 1277)
In words: BSK_hDFCGF_CollagenI: BioMAP Diversity Plus: hDFCGF Assay for Collagen I Biomarker Activity (AID 2284250). As to conditions: primary human foreskin fibroblasts. In short, it runs like this: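 Primary human foreskin fibroblasts (hDFCGF system) exposed to chemical for 24 h; Collagen I measured by ELISA. Activity fitted in the positive direction relative to DMSO baseline, with SRB total-protein staining in parallel cultures for overt cytotoxicity.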

Experiment [11] deals with Hepatocyte nuclear factor 3-beta (Homo sapiens) (UniProt Q9Y261). In words: ATG_FoxA2_CIS: Attagene CIS-FACTORIAL HepG2 Assay for human Forkhead box A2 (FOXA2) (AID 2282942). As to conditions: HepG2 cis-reporter transcription factor activity, 24 h; actives raise or lower the signal. In short, it runs like this:
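In transiently transfected human HepG2 cells, promoter-driven reporter mRNA levels after 24 h chemical exposure are determined via RT-PCR with capillary electrophoresis. DMSO serves as baseline for bidirectional fitting.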

The nature of experiment [12]: ATG_FoxO_CIS: Attagene CIS-FACTORIAL HepG2 Assay for human Forkhead box O (FoxO) (AID 2282943). Conditions: HepG2 Attagene cis-reporter, FoxO element, mRNA; actives raise or lower the signal. In short, it runs like this: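 Values reflect reporter mRNA induction or loss in HepG2 cells 24 h post-dosing, fitted bidirectionally with DMSO as negative control and baseline. Detection used RT-PCR and fluorescence capillary electrophoresis.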

Experiment [13] in a line: ATG_GRE_CIS: Attagene CIS-FACTORIAL HepG2 Assay for human Glucocorticoid Response Elements (GRE) (AID 2282947). Conditions: HepG2 GRE cis-reporter, Attagene multiplex mRNA; actives raise or lower the signal. A digest of the protocol:
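HepG2 cells transiently transfected with multiple cis-promoter reporter units measure endogenous TF activity; 24 h compound exposure. Reporter mRNA quantified by RT-PCR, FAM labelling, HpaI digestion and capillary electrophoresis; bidirectional fit vs DMSO baseline.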

Experiment [14] has as its target Hypoxia-inducible factor 1-alpha (Homo sapiens) (UniProt Q16665). The experiment in a line: ATG_HIF1a_CIS: Attagene CIS-FACTORIAL HepG2 Assay for human Hypoxia Inducible Factor 1 (HIF1A) (AID 2282951). Conditions: HepG2 Attagene cis-factorial HIF1a reporter transcription; actives raise or lower the signal. A digest of the protocol: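 In this multiplexed cell assay, HepG2 cells bearing transfected cis reporters are dosed for 24 h and reporter mRNA is read by RT-PCR plus capillary electrophoresis; signal increases and decreases are both scored against DMSO.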

The target in experiment [15] is Hepatocyte nuclear factor 6 (Homo sapiens) (UniProt Q9UBC0). The experiment in a line: ATG_HNF6_CIS: Attagene CIS-FACTORIAL HepG2 Assay for human Hepatocyte Nuclear Factor 6 (HNF6) (AID 2282952). Conditions: HepG2 Attagene cis-factorial HNF6 reporter transcription; actives raise or lower the signal. A digest of the protocol: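 Transiently transfected HepG2 cells expressing cis-regulated reporter transcription units were exposed to chemical for 24 h in a 24-well format. Reporter transcript abundance was determined by fluorescence capillary electrophoresis.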

Experiment [16] concerns the target Heat shock factor protein 1 (Homo sapiens) (UniProt Q00613). In words: ATG_HSE_CIS: Attagene CIS-FACTORIAL HepG2 Assay for human Heat Shock Transcription Factor 1 (HSE) (AID 2282953). Conditions: HepG2 HSE cis-reporter, Attagene RNA transcription; actives raise or lower the signal. In short, it runs like this: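 Endogenous transcription factor activity captured via cis-promoter reporter units transfected into HepG2; treatment lasted 24 h. Fluorescence intensity of reporter fragments analysed with bidirectional curve fitting, DMSO baseline.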

Experiment [17] has as its target Nuclear respiratory factor 1 (Homo sapiens) (UniProt Q16656). The experiment in a line: ATG_NRF1_CIS: Attagene CIS-FACTORIAL HepG2 Assay for human Nuclear Respiratory Factor 1 (NRF1) Orphan Gene (AID 2282987). Conditions: HepG2 NRF1 cis-element reporter, Attagene multiplex; actives raise or lower the signal. In short, it runs like this:
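Transcriptional reporter readout, one component of a 52-endpoint multiplexed HepG2 panel. Exposure 24 h; mRNA detected via RT-PCR and fluorescent capillary electrophoresis; fitting in both directions against DMSO.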

A short description of experiment [18]: ATG_NRF2_ARE_CIS: Attagene CIS-FACTORIAL HepG2 Assay for human Nuclear Factor Erythroid 2 Related Factor 2 (NFR2) response to Antioxidant Response Elements (ARE) (AID 2282992).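 For AC50: reporter mRNA level measured by RT-PCR and capillary electrophoresis fluorescence.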 Conditions: HepG2 Attagene ARE/NRF2 reporter, transcription factor activity; actives raise or lower the signal. A digest of the protocol:
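HepG2 cells transiently transfected with multiplexed cis-element reporter constructs, 24 h after chemical dosing; reporter mRNA quantified by RT-PCR, fluorescent primer extension, HpaI digestion and capillary electrophoresis. Bidirectional fit relative to DMSO.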

Experiment [19] concerns the target Cellular tumor antigen p53 (Homo sapiens) (UniProt P04637). In words: ATG_p53_CIS: Attagene CIS-FACTORIAL HepG2 Assay for human p53 Transcription Factor (AID 2282994). Conditions: HepG2 p53 cis-element reporter, Attagene mRNA; actives raise or lower the signal. In short, it runs like this: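 HepG2 cells transiently transfected with cis-regulated multiple reporter transcription units, dosed 24 h. Reporter mRNA measured by RT-PCR, 6-FAM primer extension, HpaI digestion and capillary electrophoresis; bidirectional fit relative to DMSO.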

Cellular tumor antigen p53 (Homo sapiens), sequence (P04637 whole entry, looked up): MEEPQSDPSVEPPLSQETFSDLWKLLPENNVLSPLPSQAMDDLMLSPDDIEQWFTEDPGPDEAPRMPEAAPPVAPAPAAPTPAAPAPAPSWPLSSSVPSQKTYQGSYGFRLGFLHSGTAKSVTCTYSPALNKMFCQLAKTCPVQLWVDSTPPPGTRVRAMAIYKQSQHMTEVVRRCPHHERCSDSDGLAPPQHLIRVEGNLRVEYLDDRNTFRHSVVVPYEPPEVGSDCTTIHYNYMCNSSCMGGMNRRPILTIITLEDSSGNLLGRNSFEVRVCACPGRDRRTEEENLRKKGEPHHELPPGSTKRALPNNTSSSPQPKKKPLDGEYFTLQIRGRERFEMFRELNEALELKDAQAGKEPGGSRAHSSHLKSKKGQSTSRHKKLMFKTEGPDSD
Hepatocyte nuclear factor 3-beta (Homo sapiens), sequence (Q9Y261 whole entry, looked up): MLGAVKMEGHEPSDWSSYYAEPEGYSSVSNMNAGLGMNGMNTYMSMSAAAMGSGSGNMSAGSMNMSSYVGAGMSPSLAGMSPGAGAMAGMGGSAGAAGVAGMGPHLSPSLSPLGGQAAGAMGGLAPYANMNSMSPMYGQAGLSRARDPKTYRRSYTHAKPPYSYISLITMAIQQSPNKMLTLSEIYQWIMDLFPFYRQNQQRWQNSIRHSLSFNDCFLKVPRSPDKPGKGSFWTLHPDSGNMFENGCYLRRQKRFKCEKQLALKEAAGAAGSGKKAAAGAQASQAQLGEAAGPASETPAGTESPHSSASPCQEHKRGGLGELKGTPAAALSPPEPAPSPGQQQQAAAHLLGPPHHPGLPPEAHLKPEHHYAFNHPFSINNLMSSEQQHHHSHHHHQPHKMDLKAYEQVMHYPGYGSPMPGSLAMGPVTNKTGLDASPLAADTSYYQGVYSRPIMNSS
Hepatocyte nuclear factor 6 (Homo sapiens), sequence (Q9UBC0 whole entry, looked up): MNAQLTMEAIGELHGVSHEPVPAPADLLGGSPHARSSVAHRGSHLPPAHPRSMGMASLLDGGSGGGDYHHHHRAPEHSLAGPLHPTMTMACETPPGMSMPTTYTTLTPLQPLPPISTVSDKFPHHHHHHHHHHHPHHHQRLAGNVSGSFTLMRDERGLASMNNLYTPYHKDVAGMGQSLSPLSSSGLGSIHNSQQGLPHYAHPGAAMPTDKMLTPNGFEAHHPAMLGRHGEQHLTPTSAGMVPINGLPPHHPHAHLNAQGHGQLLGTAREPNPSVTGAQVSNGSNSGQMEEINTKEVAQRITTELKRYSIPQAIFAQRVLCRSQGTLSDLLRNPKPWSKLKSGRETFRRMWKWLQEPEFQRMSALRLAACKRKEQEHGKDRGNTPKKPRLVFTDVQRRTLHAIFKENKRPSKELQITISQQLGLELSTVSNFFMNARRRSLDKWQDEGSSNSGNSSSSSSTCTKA
Nuclear respiratory factor 1 (Homo sapiens), sequence (Q16656 whole entry, looked up): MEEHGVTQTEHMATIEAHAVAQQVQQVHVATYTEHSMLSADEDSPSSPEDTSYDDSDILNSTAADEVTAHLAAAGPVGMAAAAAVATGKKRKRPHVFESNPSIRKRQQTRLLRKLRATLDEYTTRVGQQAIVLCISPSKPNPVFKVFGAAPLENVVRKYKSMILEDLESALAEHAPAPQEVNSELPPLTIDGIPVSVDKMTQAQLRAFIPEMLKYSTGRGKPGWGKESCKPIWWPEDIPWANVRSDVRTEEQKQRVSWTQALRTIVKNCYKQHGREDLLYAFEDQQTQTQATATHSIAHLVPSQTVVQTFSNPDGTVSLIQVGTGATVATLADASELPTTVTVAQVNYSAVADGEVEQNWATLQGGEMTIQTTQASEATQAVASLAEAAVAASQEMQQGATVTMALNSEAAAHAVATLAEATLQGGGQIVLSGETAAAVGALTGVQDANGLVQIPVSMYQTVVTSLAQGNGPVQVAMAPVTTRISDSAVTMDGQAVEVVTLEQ
Hypoxia-inducible factor 1-alpha (Homo sapiens), sequence (Q16665 whole entry, looked up): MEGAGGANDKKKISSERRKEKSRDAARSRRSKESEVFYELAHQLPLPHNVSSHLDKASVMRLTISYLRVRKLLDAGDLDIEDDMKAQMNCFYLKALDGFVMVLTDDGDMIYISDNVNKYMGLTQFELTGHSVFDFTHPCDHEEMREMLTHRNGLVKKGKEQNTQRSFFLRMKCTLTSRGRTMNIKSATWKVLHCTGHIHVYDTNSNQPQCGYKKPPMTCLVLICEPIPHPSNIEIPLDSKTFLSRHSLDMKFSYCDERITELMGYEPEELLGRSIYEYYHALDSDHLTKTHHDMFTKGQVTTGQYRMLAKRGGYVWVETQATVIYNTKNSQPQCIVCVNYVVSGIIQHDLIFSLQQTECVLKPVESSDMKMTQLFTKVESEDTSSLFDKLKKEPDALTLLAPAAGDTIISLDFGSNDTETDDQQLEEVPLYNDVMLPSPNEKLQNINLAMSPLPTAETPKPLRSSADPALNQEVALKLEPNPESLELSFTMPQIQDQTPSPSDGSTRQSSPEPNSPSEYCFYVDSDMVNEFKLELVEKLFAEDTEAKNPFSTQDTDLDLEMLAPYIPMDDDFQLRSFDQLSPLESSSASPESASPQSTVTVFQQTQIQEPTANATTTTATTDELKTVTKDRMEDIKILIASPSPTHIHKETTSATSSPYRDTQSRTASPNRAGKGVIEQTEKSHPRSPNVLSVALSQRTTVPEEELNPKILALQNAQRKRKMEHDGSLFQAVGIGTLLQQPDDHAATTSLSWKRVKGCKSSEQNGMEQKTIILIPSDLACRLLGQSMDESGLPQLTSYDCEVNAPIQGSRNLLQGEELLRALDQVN
Heat shock factor protein 1 (Homo sapiens), sequence (Q00613 whole entry, looked up, the tested form may be a part): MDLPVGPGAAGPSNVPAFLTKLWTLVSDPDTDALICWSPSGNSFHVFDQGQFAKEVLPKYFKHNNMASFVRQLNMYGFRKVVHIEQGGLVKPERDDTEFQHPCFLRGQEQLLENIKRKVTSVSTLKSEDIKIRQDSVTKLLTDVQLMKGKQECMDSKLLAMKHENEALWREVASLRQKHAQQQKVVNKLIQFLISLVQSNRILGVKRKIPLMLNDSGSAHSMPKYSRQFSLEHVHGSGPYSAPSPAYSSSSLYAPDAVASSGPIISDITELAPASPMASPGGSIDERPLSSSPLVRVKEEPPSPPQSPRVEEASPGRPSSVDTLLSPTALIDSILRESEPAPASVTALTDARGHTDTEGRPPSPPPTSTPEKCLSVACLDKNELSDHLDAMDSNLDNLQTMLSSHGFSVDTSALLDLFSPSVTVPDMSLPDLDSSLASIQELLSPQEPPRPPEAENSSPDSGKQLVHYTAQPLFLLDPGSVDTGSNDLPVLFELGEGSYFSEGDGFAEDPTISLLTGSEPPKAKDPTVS

By AC50 is commonly meant the concentration at which the activity in the assay is half-maximal. Take `CC(C)C1OCCN1CCOC(=O)NCCCCCCNC(=O)OCCN1CCOC1C(C)C` (stereo unspecified): the outcome in experiment [1], in experiment [2], in [3], in experiment [4], in experiment [5] and in [6] was inactive. Moreover, the outcome was “inactive” in [7]; “inactive” in experiment [8]; “inactive” in [9]; “inactive” in the experiment with CD40, CD40 (gene 958); “inactive” in [10]. Also, the AC50 was 33 µM (active) in experiment [4] and 1.44 µM (active) in experiment [10].

With `C=CC(C)(CCC=C(C)C)OC(=O)c1ccccc1` (stereo unspecified), the compound was classed as inactive in experiment [11], in experiment [12], in experiment [13], in experiment [14], in experiment [15] and in [16]. Further, the outcome in [17] and in [19] was inactive. For the same compound, in experiment [18], the concentration at half-maximal activity (AC50) is 98 µM (active).

As for `CC(C)CC(=O)CC(C)C`, the compound was classed as inactive in experiment [11], in experiment [12], in experiment [14], in experiment [15], in experiment [16] and in [17]. Besides, the result in experiment [18] and in experiment [19] was inactive.

Take `CCCCCCOC(=O)CCCCCCCC(=O)OCCCCCC`: the outcome in experiment [11], in [13], in experiment [14], in experiment [15], in [16] and in experiment [17] was inactive. Moreover, the compound was called inactive in [18].

On to `Cc1c(C(N)=O)cc([N+](=O)[O-])cc1[N+](=O)[O-]`, for which the outcome in experiment [1], in [2], in [3], in experiment [4], in [5] and in experiment [6] was inactive. Moreover, the outcome in [7] was “inactive”; in [8] it was “inactive”; in experiment [9], “inactive”; in the experiment with CD40, CD40 (gene 958), “inactive”; in experiment [10], “inactive”. Moreover, the AC50 in the experiment with CD40, CD40 (gene 958) was 32.4 µM (active).

On to `COc1cccc(OC)c1C(=O)O`, for which the call in experiment [11], in experiment [12], in experiment [13], in [14], in experiment [15] and in experiment [16] was inactive. Further, the result in [17], in [18] and in experiment [19] was inactive.

With `CCO[Si](OCC)(OCC)c1ccccc1`, the call in experiment [11], in experiment [12], in experiment [13], in experiment [14], in experiment [15] and in [16] was inactive. The outcome in [17], in experiment [18] and in experiment [19] was inactive.

For the compound `COc1c2occc2cc2ccc(=O)oc12`, the compound was called inactive in experiment [11], in experiment [12], in [13] and in experiment [19].
